CtBP-E1A inh = CtBP/E1A binding inhibition. 340,000 compounds, 0.49% hits. AlphaScreen GST-E1A/His-CtBP binding, 1536-well; active compounds read low. activity change, % (test concentration not listed); in the data active = activity change below about -65%; inconclusive = mostly about -30% to -63%; also: % is scaled to controls: 0 for no effect and ±100 for the full control effect
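Protein mix (5X: 125 nM each GST-E1A, His-CtBP) was incubated with pinned compound 2 h at 37 deg C in dark, in 50 mM Tris pH 8.0 buffer with 300 mM NaCl. Glutathione donor and nickel acceptor beads followed; AlphaScreen signal read after 1 h.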
Six1-Eya2 inh = Six1/Eya2 interaction inhibition; Q15475+O00167; AlphaScreen GST-Six1/His-Eya2 binding, biochemical; active compounds read low; activity change, % (no concentration beside the values); 360,000 compounds, 0.56% hits; AID 651725; in the data active = activity change below about -65%; inconclusive = mostly about -30% to -63%; also: % is scaled to controls: 0 for no effect and ±100 for the full control effect
Target sequence (O00167 whole entry, looked up): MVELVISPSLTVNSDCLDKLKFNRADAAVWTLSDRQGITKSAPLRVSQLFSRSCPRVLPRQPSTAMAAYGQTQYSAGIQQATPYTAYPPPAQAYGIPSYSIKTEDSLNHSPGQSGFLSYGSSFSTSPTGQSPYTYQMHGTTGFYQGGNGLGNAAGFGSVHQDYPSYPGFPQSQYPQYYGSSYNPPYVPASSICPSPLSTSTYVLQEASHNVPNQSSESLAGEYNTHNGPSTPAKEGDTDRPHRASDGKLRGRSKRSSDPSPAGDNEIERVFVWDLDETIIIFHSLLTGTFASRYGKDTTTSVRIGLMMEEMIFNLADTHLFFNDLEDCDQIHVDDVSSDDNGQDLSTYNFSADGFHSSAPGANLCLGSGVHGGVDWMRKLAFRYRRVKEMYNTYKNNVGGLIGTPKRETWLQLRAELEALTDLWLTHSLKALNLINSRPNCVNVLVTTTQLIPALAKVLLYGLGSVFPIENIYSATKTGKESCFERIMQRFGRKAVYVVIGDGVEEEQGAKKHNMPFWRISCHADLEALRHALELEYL
Target sequence (Q15475 whole entry, looked up): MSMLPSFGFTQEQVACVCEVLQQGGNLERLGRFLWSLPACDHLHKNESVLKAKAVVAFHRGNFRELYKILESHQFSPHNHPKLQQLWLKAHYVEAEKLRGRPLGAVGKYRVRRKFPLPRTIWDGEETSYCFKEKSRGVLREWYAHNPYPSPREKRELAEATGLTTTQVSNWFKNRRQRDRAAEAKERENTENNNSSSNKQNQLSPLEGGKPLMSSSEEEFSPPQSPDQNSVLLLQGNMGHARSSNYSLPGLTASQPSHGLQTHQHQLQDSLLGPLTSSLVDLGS
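AlphaScreen with GST-Six1 and His-Eya2 (5X mix: 250 nM and 500 nM), glutathione donor and nickel acceptor beads; buffer 50 mM Tris pH 8.0, 300 mM NaCl, 1 mM TCEP; 1 h at 37 C in the dark.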
VP16 counter = inhibits Gal4-VP16 luciferase reporter, ROR gamma counter-screen; Potency, µM (top dose mostly 53.6 µM), inactives show top-dose activity, negative = inhibition, hits mostly inhibitors; 310,000 compounds, 3.5% hits; Drosophila S2 Gal4-VP16 UAS-luciferase, luminescence, 20 h;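 also: Gal4-VP16 expression switched on by copper sulfate through the metallothionein promoter; potency is read from the fitted curve at half-maximal effect; % is scaled to controls: 0 for no effect and ±100 for the full control effect; nearly all actives have a fitted effect of over 50% in size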
RORg inh = inhibitors of mouse ROR gamma transcriptional activity; AID 2551; Drosophila S2 Gal4-RORgamma UAS-luciferase reporter, 20 h; 310,000 compounds, 5.4% hits; Potency, µM (series often up to 53.6 µM), for inactives: at the highest dose activity change, negative = inhibition, usual class: inhibitors; P51450; also: potency is read from the fitted curve at half-maximal effect; % is scaled to controls: 0 for no effect and ±100 for the full control effect; nearly all actives have a fitted effect of over 60% in size
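Stably transfected Drosophila Schneider cells are the test system, with ROR gamma fused to Gal4 and luciferase under UAS control; luminescence is read after 20 hr of 700 uM copper sulfate induction at ambient temperature.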
p53 reactivation = re-activators of mutant p53. H1299 p53-A138V BP100-luciferase reporter, luminescence, 24 h. Potency, µM (highest dose often 92.2 µM), inactives show at the highest dose activity change, positive = activation, actives largely listed as activators. 320,000 compounds, 0.063% hits. AID 504706; also: potency is read from the fitted curve at half-maximal effect; % of control where 0% means no effect; nearly all actives have a fitted effect of over 45% in size
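p53-null H1299 cells stably carrying temperature-sensitive p53-A138V and a BP100-luciferase reporter were pinned with compounds (4-point, 1:5 series) and held 24 hrs at 37 deg C. Luminescence was read 10 min after detection reagent.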
Numbers without * were called inactive; ? = inconclusive; nt = no result given; [ ] = dose if it differs, or a comment. Most compounds without a hit are left out; they make up all but 5.4% or so of the library. Unless noted, calls follow the shape of the dose curve; as a rule, active = well fitted curve in the direction sought with a large enough effect; inconclusive = small, poorly fitted or top-dose-only effect, or another doubt; inactive = no such curve, though single readings can be large; an effect the other way counts as inactive or inconclusive.

SMILES	CtBP-E1A inh	Six1-Eya2 inh	VP16 counter	RORg inh	p53 reactivation
Cc1cccc(CC2CC(=O)N(c3nc4ccccc4s3)C2=O)c1 (configuration not stated)	2	1	5%	33%	-2%
C[C@H](CO)N1C[C@H](C)[C@@H](CN(C)Cc2ccc(Oc3ccccc3)cc2)Oc2cc(Br)ccc2S1(=O)=O	-2	-10	nt	nt	nt
COc1ccc(CC(=O)N2N=C(C)CC2(O)c2cccnc2)cc1OC (configuration not stated)	24	9	?	11µM*	4%
Cc1ccc(S(=O)(=O)Nc2ccc3nc(C)sc3c2)cc1	1	-2	?	?	-10%
O=C(COC(=O)c1ccccc1C(=O)c1ccc(Cl)c([N+](=O)[O-])c1)NC1CCCCCC1	0	-5	?	4.5µM*	-21%
CC(C)C(=O)NS(=O)(=O)c1ccc(NS(C)(=O)=O)cc1	9	12	-1%	-1%	2%
Cn1nnnc1SCC(=O)Nc1ccccn1	-1	3	14%	6%	-2%
Cc1cc(NC(=O)c2sccc2C)n(-c2nc3ccccc3[nH]2)n1	nt	-10	3.5µM*	1µM*	11%
O=C(COC(=O)/C=C/C(=O)OCC(=O)NC12CC3CC(CC(C3)C1)C2)NC12CC3CC(CC(C3)C1)C2	7	3	-11%	-8%	1%
CC(=O)OC(C(=O)c1ccccc1)c1ccccc1 (configuration not stated)	nt	nt	5%	-3%	nt
Cc1c(Br)c([N+](=O)[O-])nn1C(C)C(=O)N1CCc2ccccc2C1 (configuration not stated)	1	-1	-2%	8%	16%
O=C1C(Cc2c[nH]c3ccccc23)NC(=S)N1C1CCCCC1 (configuration not stated)	1	-24	?	20µM*	-1%
CCOc1ccc2nc(N/C(N)=N/C(=S)Nc3cccc(OC)c3)nc(C)c2c1	-8	-4	?	0.79µM*	-1%
Cc1ccc(C)c(N2CCN(C(=S)Nc3ccc4nc(N5CCOCC5)cc(C)c4c3)CC2)c1	2	-2	?	5.6µM*	7%
O=C(N/N=C/c1ccccc1C(=O)O)C(=O)N1CCCCC1	8	9	6%	8%	4%
Cc1cc(C2(c3ccc(O)c(C)c3)C(=O)Nc3ccccc32)ccc1O	-4	-19	16µM*	-21%	-5%
Cc1onc(-c2ccccc2Cl)c1C(=O)NC(=S)Nc1ccc(C(C)(C)C)cc1	nt	4	13µM*	7.9µM*	3%
Cc1cccc(OCCCOc2cccc3cccnc23)c1C	7	13	?	13µM*	-4%
Cc1ccc(C(=O)NNC2=Nc3cccc4cccc2c34)cc1	3	-1	1.4µM*	0.89µM*	1%
COc1cc(/C=C2\C(=O)ON=C2c2ccccc2)cc(Cl)c1O	4	-13	13µM*	?	-3%
Nc1nnnn1CC(=O)N/N=C/c1cccs1	nt	-1	-3%	31%	5%
CCOc1ccc(NC(=S)NCc2cccnc2)cc1	1	2	14%	-14%	-1%
COc1ccccc1NC(=S)NC1CCCC1	nt	8	nt	nt	nt
COC(=O)/C(=C(O)\C=C\c1ccccc1[N+](=O)[O-])c1nc2ccccc2[nH]1	-29	-26	?	7.9µM*	11%
O=C(COC(=O)c1ccc(Cl)nc1)Nc1ccc(S(=O)(=O)N2CCCC2)cc1	-1	-6	-10%	?	-5%
SMILES	CtBP-E1A inh	Six1-Eya2 inh	VP16 counter	RORg inh	p53 reactivation
Cc1ccc(-n2c(C)cc(/C=N/NC(=O)c3ccncc3)c2C)cc1C	-7	-11	?	4µM*	3%
Cc1ccccc1CNC(=O)c1csc([C@H]2C[C@H](O)[C@@H](CO)O2)n1	6	-2	nt	nt	nt
C=CCNC(=O)NC(=S)c1ccccc1	1	1	?	13µM*	14%
C(=N\N(c1ccccc1)c1ccccc1)/c1ccc2c(c1)OCO2	0	3	-1%	36%	0%
Fc1cccc2sc(Nc3nc4ccccc4s3)nc12	3	8	7.1µM*	4.5µM*	?
CC(NC(=O)Cn1ncc(Cl)c(Cl)c1=O)C12CC3CC(CC(C3)C1)C2 (configuration not stated)	22	2	?	13µM*	-21%
CCn1c(C)nc2cc(-c3nnc(-c4c(-c5ccccc5)noc4C)o3)ccc21	-3	-4	5µM*	?	-5%
CCN(CC)CCCn1c(=S)[nH]c2ccccc2c1=O	0	-5	-3%	?	-5%

Assay outcomes (PubChem BioAssay)
